Source: PubChem
Shiga inhibitor: A qHTS for Small Molecule Inhibitors of Shiga Toxin; Vero cells, Shiga toxin protein synthesis inhibition reporter; inhibition, % at 38.7 µM; 290,000 compounds, 9.2% hits; AID 2315, 2010; in the data active = inhibition mostly above about 28%, no sharp cut-off; inactive = mostly below about 43%; also: 0% is about no effect
Pf growth 48h: Primary qHTS for delayed death inhibitors of the malarial parasite plastid, 48 hour incubation | 310,000 compounds, 5.9% hits | Potency, µM (series often up to 28.7 µM), for inactives: at the highest dose activity change, negative = inhibition, most hits filed as inhibitors | P. falciparum luciferase growth in erythrocytes, 48 h; also: potency is read from the fitted curve at half-maximal effect; % is scaled to controls: 0 for no effect and ±100 for the full control effect
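Compounds are pin-transferred into medium, infected erythrocytes (2% hematocrit, 0.1% parasitemia final) are added, and plates sit one parasite generation at 37 C in 5% CO2. Detection reagent is then added and luminescence measured.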
Pf growth 96h: Primary qHTS for delayed death inhibitors of the malarial parasite plastid, 96 hour incubation. P. falciparum luciferase reporter growth, 96 h. Potency, µM (titrated, usually from 28.7 µM), without a hit: top-dose activity change, negative = inhibition, usual class: inhibitors. 320,000 compounds, 6.9% hits. AID 504834, 2011; also: potency is read from the fitted curve at half-maximal effect; % is scaled to controls: 0 for no effect and ±100 for the full control effect
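Two-generation exposure (96 h) targets delayed-death phenotype. Reporter parasites carrying integrated firefly luciferase, in red cells at 2% hematocrit and 0.05% parasitemia final, kept at 37 C, 5% CO2; luminescence loss indicates inhibition.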
AMA1 RON2 block: qHTS for Inhibitors of AMA1-RON; Towards Development of Antimalarial Drug Lead: Primary Screen; Potency, µM (highest dose often 58.2 µM), without a hit: top-dose activity change, negative = inhibition, most hits filed as inhibitors; AlphaScreen AMA1-biotinylated RON2 peptide binding; 360,000 compounds, 0.2% hits; AID 720542, 2013;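 also: potency is read from the fitted curve at half-maximal effect; 0% = vehicle wells and -100% = peptide control; nearly all actives have a fitted effect of over 45% in size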
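AMA1 (3D7) with his tag at 25 nM final met compounds first, then biotinylated RON2 peptide at 25 nM; detection used donor plus acceptor beads, 10 µg/mL apiece, read by AlphaScreen after 30 min at room temperature.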
Cycloheximide cs: Cycloheximide Counterscreen for Small Molecule Inhibitors of Shiga Toxin; cell reporter, cycloheximide protein synthesis inhibition counterscreen; max response, %; 300,000 compounds, 12% hits; AID 2314, 2010; in the data active = max response mostly above about 13%, no sharp cut-off; inactive = mostly below about 14%; also: read at 38.3 µM for the half of the compounds with a filed dose; 0% is about no effect
HCV inhibitor: qHTS Assay for Inhibitors of Hepatitis C Virus (HCV); AID 651820, 2012; Huh7.5.1 HCVcc-Cre infection, luciferase reporter, 44 h; Potency, µM (top dose mostly 41.8 µM), inactives show at the top dose activity change, negative = inhibition, actives largely listed as inhibitors; 340,000 compounds, 3.4% hits; also: potency is read from the fitted curve at half-maximal effect; % is scaled to controls: 0 for no effect and ±100 for the full control effect
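Infectious HCVcc-Cre (~0.5 moi) was added to cells just after compound, with cells seeded 4 h earlier at 1,000 per well. Luciferase activity after 44 h culture reported infection; substrate was incubated 15 min at room temperature before reading.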
Starred values were filed as active, the others as inactive; i = inactive; ? = inconclusive; / = not tested or not shown; [ ] = dose if it differs, or a comment. Only some compounds are listed: those with a hit (about 21% of all), similar ones and a draw of the others. Unless noted, calls follow the shape of the dose curve; as a rule, active = well fitted curve in the direction sought with a large enough effect; inconclusive = small, poorly fitted or top-dose-only effect, or another doubt; inactive = no such curve, though single readings can be large; an effect the other way counts as inactive or inconclusive.

SMILES | Shiga inhibitor | Pf growth 48h | Pf growth 96h | AMA1 RON2 block | Cycloheximide cs | HCV inhibitor
COc1ccc(-c2csc3ncnc(N4CCN(S(=O)(=O)c5ccc(Cl)s5)CC4)c23)cc1 | / | ? | ? | -5% | / | 10µM*
O=[N+]([O-])c1ccc(Oc2ccc(S(=O)(=O)N3CCOCC3)cc2)cc1 | -19 | 0% | ? | 0% | -1 | 11µM*
O=C(NCc1ccc(F)cc1)c1cc(C2CCCCN2C(=O)CCc2ccccc2)on1 (configuration not stated) | / | / | / | 1% | / | /
NC(=O)CC(NC(=O)Cc1cccc2ccccc12)c1ccc(NC2CC3CCC2C3)c([N+](=O)[O-])c1 (configuration not stated) | -2 | 16% | ? | 3% | -3 | 11µM*
O=C(NCC(=O)N1CCc2ccccc2C1)c1ccc(Cl)cc1Cl | 14 | 23% | 3% | 1% | 13 | -14%
Clc1ccccc1-c1nnn(Cc2ccc(-c3nn[nH]n3)cc2)n1 | -13 | 11% | ? | 0% | -2 | 2%
CC(=O)N1CCc2cc(S(=O)(=O)NC(CC(C)C)C(=O)N3CCn4c3nc3ccccc34)ccc21 (configuration not stated) | -6 | ? | ? | 19% | 3 | -4%
CN(C)c1cccc(/C=C(\C#N)c2ccccc2)c1 | 77* | 237% | 193% | -26% | 42* | 11µM*
CCC(NC(=O)OCc1ccccc1)C(=O)Oc1ccc2ccc(=O)oc2c1 (configuration not stated) | 2 | 33% | 1% | -2% | -1 | 22%
N#Cc1cc(Cl)c(NCC2CCCO2)cc1C#N (configuration not stated) | -13 | 7% | ? | 0% | 2 | -16%
COc1cc(C(=O)Nc2ccc3nc4n(c(=O)c3c2)CCCCC4)cc(OC)c1OC | 28 | -8% | 2.6µM* | -11% | 14 | 11µM*
O=C(COc1ccc(Cl)cc1)NNC(=O)c1ccccn1 | -5 | 5.2µM* | ? | 84% | 1 | 1%
COc1ccc2c(c1)CC=C1C2CCC2(C)C(=O)C(=NO)CC12 (configuration not stated) | / | / | / | 6% | / | -15%
Cn1c(SCC(=O)c2ccc(O)c(O)c2)nnc1-c1ccccc1 | 29 | / | -10% | 51% | 11 | -19%
Cc1nc2ccccc2c(=O)n1/N=C/c1ccc(C(C)C)cc1 | 38* | 42% | 50% | 4% | 22* | 25µM*
COC(=O)C(Sc1ccc(Cl)cc1)C1SC(=S)N(Cc2ccccc2)C1=O (configuration not stated) | / | / | / | -5% | / | /
O=C(NC(=S)Nc1ncccn1)c1ccc(F)cc1 | 70* | 29% | 3% | 16% | 49* | 7%
Cc1ccc(S(=O)(=O)N2CCN(C(=O)CN3C(=O)c4ccc([N+](=O)[O-])cc4C3=O)CC2)c(C)c1 | / | 19% | 19% | 5% | / | 10%
Cc1c(CCOC(=O)CC23CC4CC(CC(C4)C2)C3)sc[n+]1CC(=O)c1ccccc1 | -3 | 13µM* | 52% | 14% | 1 | 11µM*
CCCC(C(=O)NC(C)(C)C)N(Cc1ccccc1Cl)C(=O)c1snc(C(N)=O)c1N (configuration not stated) | -2 | ? | ? | -2% | 0 | ?
O=C(CC(c1ccccc1)c1ccccc1)Nc1ccc(C(=O)O)cc1 | 15 | 0% | -16% | -11% | 1 | 2%
Cc1c(CC(=O)O)c(=O)oc2cc(OCc3ccc(Br)cc3)ccc12 | 27 | / | 50% | -3% | 16* | 14%
O=C(NCCc1ccccc1)c1ccccc1SCC(=O)N1CCCC1 | 97* | ? | 0% | 98% | 27* | 18%
C=CS(=O)(=O)c1c2cc(OC)ccc2nc2ccc(OC)cc12 | / | / | / | 44% | / | ?
Cc1nn(Cc2ccccc2)c(C)c1NC(=O)CSc1nc2c(c(C(F)(F)F)n1)CCc1ccccc1-2 | -2 | 5.2µM* | 8.3µM* | 0% | -2 | ?
CC(=O)c1ccc(NC(=O)CN2CCOCC2)cc1 | -1 | 17% | 13µM* | -4% | -2 | -5%
CCOc1ccc(-c2cn(-c3ccccc3OC)c(=S)[nH]2)cc1 | 52* | ? | 21% | 39% | 18* | ?
Cc1cc(N2CCN(C(C(=O)NC3CCCC3)c3ccco3)CC2)c2ccccc2n1 (configuration not stated) | / | / | / | -10% | / | /
Cc1cc(NC(=O)CSc2nc(CCC3CCCC3)nc3ccccc23)no1 | -8 | ? | -1% | 32% | 1 | ?
CCC(NC(=O)c1ccccc1NC(=O)c1ccco1)C(=O)O (configuration not stated) | -22 | 4% | 0% | -3% | -4 | 15%
